Assay results taken from PubChem BioAssay (NCATS).
Inconclusive results are not listed. The source made the active and inactive calls. Calls come from the whole dose curve.

Experiment: Natriuretic polypeptide receptor (hNpr1) antagonism - Pilot counterscreen GloSensor control cell line (AID 1347045)
Conditions: HEK293 cGMP GloSensor cells, SNP-stimulated luminescence, 20 min; series mostly up to 38.3 µM; activity change, negative = inhibition: at the top concentration
Protocol: F. Fan, B. F. Binkowski, B. L. Butler, P. F. Stecha, M. K. Lewis, K. V. Wood, Novel genetically encoded biosensors using firefly luciferase. ACS Chem Biol 3, 346-351 (2008).
PROTOCOL TABLE (as described by Inglese J, Shamu CE and Guy RK. 2007)
SEQUENCE No. (e.g., 1, 2, 3, etc.); […] (e.g., Cells, Incubation, Reagent, etc.); VALUE and DESCRIPTION.
1. Cells. Seed 1500 HEK293 cGMP-sensor cells per well in 4uL into Greiner 1536-well white/solid bottom high base, TC plates.
2. Incubation. Incubate plated cells at 37C in 5% CO2, 95% RH overnight.
3. Reagent. Add 1uL per well GloSensor reagent from Promega (2% final concentration) or CO2 independent media vehicle control to respective columns of Greiner 1536-well plates.
4. Incubation. Incubate plated cells at room temperature for 2 h, protect from light.
5. Compounds. Library compounds and DMSO vehicle control added at 23nL per well, transferred by Pin Tool.
6. Incubation. Incubate plated cells for 30 min. at room temperature, protect from light.
7. Detector. GloSensor baseline pre-read luminescence measured using CCD-based camera (Viewlux).
8. Compound. Add 1uL of sodium nitroprusside (SNP) to 50 uM final concentration to stimulate soluble guanylyl cyclase (GC) or CO2 independent media as vehicle control.
9. Incubation. Incubate treated cells at room temperature for 20 min., protect from light.
10. Detector. GloSensor post-SNP luminescence measured using CCD-based camera (Viewlux).
NOTES (numbers refer to Sequence numbers above; values are from representative experiments)
1. HEK293 cells expressing GIP/pGS-40F were grown to 85-95% confluence (48-72 h) in T175 culture flasks (CO2 independent media supplemented with 10% FBS, 1% Pen/Strep antibiotics, and 1 ug/mL puromycin). Trypsinize and harvest cells from T175 culture flasks and filter through 40 um cell strainer. Cells counted with Invitrogen Countess (30,000,000 - 50,000,000 cells/flask).
2. Cells incubated for 24 h. at 37C in 95% RH incubator with metal lid having gas-exchange holes.
3. Prepare GloSensor Reagent (Promega): Reconstitute GloSensor luciferase substrate by adding 8.2mL Hepes buffer to 250mg substrate, mix well, protect from light and stored at -80C. Prepare a fresh 12% GloSensor solution in CO2 independent supplemented plating media (see above). Mix well and store at ambient temperature, protected from light. 1uL 12% GloSensor Luciferase Reagent added (2% final concentration) to respective columns of 9 x 1536-well Greiner plate with BioRaptr, 1uL CO2 independent plating media added to respective columns as vehicle control with BioRaptr.
4. Cells incubated for 2 h. at ambient temperature, protected from light with metal lid having gas-exchange holes.
5. 23nL of LOPAC128 library compounds (7 plates) or DMSO vehicle control transferred to 9 Greiner white/solid bottom high base, TC plates in 7 interplate 1:5 titrations (see Yasgar, A. et al. 2008) with Pintool. Two of the 9 plates are DMSO-only in compound field at beginning and end of compound library-treated plates.
6. Cells incubated for 30-50 min. at ambient temperature protected from light with metal lid having gas-exchange holes.
7. Read GloSensor + Antagonist/Compound baseline Luminescence on the ViewLux [Exposure, 30 s; Gain, High; Speed, Slow; Binning, 2X]
8. SNP solution prepared at 500 mM (in H2O) stock concentration. From this a working dilution was prepared at 300 uM in CO2 Independent media. 1uL of 300 uM SNP (50 uM final concentration) or CO2 Independent media vehicle control dispensed into respective columns of 9 x Greiner 1536-well white/solid bottom, tissue culture plates with BioRaptr.
9. Cells incubated for 20 min. at ambient temperature, protected from light with metal lid having gas-exchange holes.
10. Read final luminescence on the ViewLux. [Exposure, 30 s; Gain, High; Speed, Slow; Binning, 2X.]
[…]
% is set by controls: 0 for no effect and ±100 for the full control effect; potency is the fitted concentration of half-maximal effect.

SMILES | activity change, negative = inhibition | Potency
OC1(c2ccc(Cl)cc2)CCN(Cc2c[nH]c3ccccc23)CC1 | 1.91% (inactive) | –
CCCCCC[C@@H]([C@@H](C)O)n1cnc2c(N)ncnc21 | -3.31% (inactive) | –
N=C(N)SCCN | 6.54% (inactive) | –
CC(=O)NNC(=O)N1Cc2ccccc2Oc2ccc(Cl)cc21 | 12.6% (inactive) | –
NC(N)=NC(N)=Nc1cccc(Cl)c1 | 4.32% (inactive) | –
Cc1nc(N=Nc2ccc(S(=O)(=O)O)cc2S(=O)(=O)O)c(COP(=O)(O)O)c(C=O)c1O | -0.326% (inactive) | –
Nc1ncnc2c1nc(Sc1ccc(Cl)cc1)n2[C@H]1OC2COP(=O)(O)O[C@@H]2C1O (stereo not given in full) | -1.71% (inactive) | –
O=C(N[C@@H](Cc1ccccc1)C(=O)CCl)OCc1ccccc1 | – | 3.29 µM (active)
CCC1(O)CC2CN(CCc3c([nH]c4ccccc34)[C@@](C(=O)OC)(c3cc4c(cc3OC)N(C)C3[C@]45CCN4CC=C[C@@](CC)([C@@H](OC(C)=O)[C@]3(O)C(=O)OC)[C@H]45)C2)C1 (stereo not given in full) | -1.06% (inactive) | –
CC(=O)N[C@@H](Cc1c[nH]c2ccccc12)C(=O)OCc1cc(C(F)(F)F)cc(C(F)(F)F)c1 | 2.41% (inactive) | –
O=C(O)CCC/C=C\C[C@@H]1[C@@H](/C=C/[C@H](O)C2Cc3ccccc3C2)[C@@H](F)C[C@@H]1O | 5.04% (inactive) | –
CC(C)NC[C@H](O)COc1cccc2ccccc12 | 11.3% (inactive) | –
Nc1nc2ccc(Cl)cc2c2nc(-c3ccco3)nn12 | 40.8% (inactive) | –
COc1cc2c(CCNC(C)=O)c[nH]c2cc1O | -0.684% (inactive) | –
NC1CCN(O)C1=O (stereo not given) | 7.17% (inactive) | –
CCCc1c(-c2ccc(O)cc2)nn(-c2ccc(O)cc2)c1-c1ccc(O)cc1 | -15% (inactive) | –
N#Cc1cc2nc(O)c(O)nc2cc1[N+](=O)[O-] | -3.24% (inactive) | –
CC[N+](CC)(CC)CC(=O)Nc1c(C)cccc1C | -0.031% (inactive) | –
N[C@@H](CCCC(=O)O)C(=O)O | -7.07% (inactive) | –
CC(=O)O[C@H]1Cc2ccccc2N(C(N)=O)c2ccccc21 | 3.54% (inactive) | –

SMILES | activity change, negative = inhibition | Potency
CNCCNS(=O)(=O)c1cccc2cnccc12 | -6.71% (inactive) | –
CCCCCC(O)CCCC(=O)O (stereo not given) | -0.0958% (inactive) | –
COc1cc(/C=C(\C#N)C(=O)Nc2nnc(C(F)(F)F)s2)ccc1OCc1ccc(C(F)(F)F)cc1C(F)(F)F | – | 14.7 µM (active)
CCCn1c(=O)c(C)cn2nc(N)nc12 | 24.3% (inactive) | –
CN[C@H](CC(=O)O)C(=O)O | 1.76% (inactive) | –
CCN(CC)CCCCCCCCOC(=O)c1cc(OC)c(OC)c(OC)c1 | 5.73% (inactive) | –
Cc1nc(N=Nc2cc(S(=O)(=O)O)c3cc([N+](=O)[O-])cc(S(=O)(=O)O)c3c2)c(COP(=O)(O)O)c(C=O)c1O | 1.69% (inactive) | –
CC1=C(C(=O)O)N2C(=O)[C@@H](NC(=O)C(N)C3=CCC=CC3)[C@H]2SC1 (stereo not given in full) | 2.81% (inactive) | –
CC(C)(C)c1ccc(/C=C/C(=O)Nc2ccc3c(c2)OCCO3)cc1 | – | 16.5 µM (active)
CCCN(CCc1ccccc1)C1CCc2c(O)cccc2C1 (stereo not given) | 1.81% (inactive) | –
O=C(O)[C@H]1NCCC[C@H]1C(=O)O | 6.04% (inactive) | –
N[C@H](C(=O)O)[C@H]1C[C@@H]1C(=O)O | 8.57% (inactive) | –
COc1ccccc1N1CCN(CCN(C(=O)c2ccc(F)cc2)c2ccccn2)CC1 | -1.15% (inactive) | –
O=C(O)Cc1c[nH]c2ccc(O)cc12 | -0.137% (inactive) | –
O=C(O)C1CCNCC1 | 0.932% (inactive) | –
CCCn1c(=O)c2c(ncn2C)n(CCC)c1=O | 32.4% (inactive) | –
c1ccc2c(c1)CC(N1CCN(c3cccc4c3OCCO4)CC1)C2 | 10.2% (inactive) | –
CC(C)NCC(O)COc1ccc(CC(N)=O)cc1 (stereo not given) | -3.16% (inactive) | –
CCCCS(=N)(=O)CC[C@H](N)C(=O)O (stereo not given in full) | -0.162% (inactive) | –
O=C(c1ccc2c(c1)OCCO2)N1CCCCC1 | -0.488% (inactive) | –
